TDP1 cell noCPT: qHTS for Inhibitors of human tyrosyl-DNA phosphodiesterase 1 (TDP1): qHTS in cells in absence of CPT. DT40 Tdp1-/- hTDP1 cells, no CPT, ATP luminescence, 48 h. AID 686978, 2013. hit rate 15% among 420,000. Potency, µM (highest dose often 46.2 µM), for the others: at the top dose activity change, negative = growth inhibition, actives largely listed as inhibitors; note: potency is the fitted concentration of half-maximal effect; nearly all actives have a fitted effect of over 55% in size
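Growth of hTDP1-complemented DT40 Tdp1-knockout cells is measured by ATP luminescence after at least 48 hr compound exposure at 37 °C, with DMSO substituting for the 20 nM CPT used in the parallel screen.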
IL1B secr inh: inhibitors of inflammasome signaling (IL-1 beta secretion). THP-1 LPS/ATP IL-1B secretion, AlphaLISA, 16 h; hits give low values. activity change, % at 57.5 µM. hit rate 4.7% among 360,000. AID 743279; in the data active = activity change below about -50%; inconclusive = mostly about -30% to -49%
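Secreted IL-1B measured by AlphaLISA bead assay after 16 h compound exposure of THP-1 cells; compounds (final up to 57.5 uM) added 1 h before LPS (250 ng/mL) and ATP (1.25 mM) stimulation; lower signal means less secretion.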
RORg inh: ROR gamma (mouse) transcription inhibition. P51450. Drosophila S2 Gal4-RORgamma UAS-luciferase reporter, 20 h. Potency, µM (series often up to 53.6 µM), inactives show top-dose activity change, negative = inhibition, hits mostly inhibitors. hit rate 5.4% among 310,000. AID 2551; note: potency is the fitted concentration of half-maximal effect; nearly all actives have a fitted effect of over 60% in size
Target sequence (P51450 whole entry, looked up, the tested form may be a part): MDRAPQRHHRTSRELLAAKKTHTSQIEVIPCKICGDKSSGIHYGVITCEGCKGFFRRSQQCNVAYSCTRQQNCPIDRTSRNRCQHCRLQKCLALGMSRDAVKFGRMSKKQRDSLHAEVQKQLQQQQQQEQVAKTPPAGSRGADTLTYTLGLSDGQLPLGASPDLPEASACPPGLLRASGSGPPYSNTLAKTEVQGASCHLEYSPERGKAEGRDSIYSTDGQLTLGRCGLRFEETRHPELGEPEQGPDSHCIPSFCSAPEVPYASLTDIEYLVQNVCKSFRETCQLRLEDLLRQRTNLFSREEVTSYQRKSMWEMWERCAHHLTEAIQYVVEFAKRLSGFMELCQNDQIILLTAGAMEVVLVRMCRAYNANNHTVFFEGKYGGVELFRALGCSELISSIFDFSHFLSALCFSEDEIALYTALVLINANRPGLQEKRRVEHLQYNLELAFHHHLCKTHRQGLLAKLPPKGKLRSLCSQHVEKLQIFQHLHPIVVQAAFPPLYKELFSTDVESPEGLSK
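Compounds are pin-transferred onto Drosophila Schneider cells expressing a copper-inducible Gal4–ROR gamma transactivation domain fusion. After 1 hr, copper sulfate is added to 700 uM final; luciferase is read 20 hr later.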
ELG1 DNA repair: ELG1-dependent DNA repair inhibition; HEK293T ELG1-luciferase reporter, luminescence, 16 h; DNA damage induced by 5-fluorouridine; Potency, µM (top dose mostly 46.1 µM), for inactives: at the top dose activity change, negative = inhibition, actives largely listed as inhibitors; hit rate 2.3% among 330,000; AID 504467; note: potency is the fitted concentration of half-maximal effect; nearly all actives have a fitted effect of over 55% in size
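Reporter activity after DNA damage by 5-fluorouridine is monitored. Compound-treated cells incubate 16 hr at 37 °C, then ONE-Glo is added for 30 min before luminescence reading.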
DT40 TDP1 CPT: growth inhibition of DT40 Tdp1-/-;hTDP1 cells with camptothecin (screen for TDP1 inhibitors); chicken DT40 Tdp1-/-;hTDP1 cells + 20 nM CPT, ATP luminescence, 48 h; Potency, µM (doses to about 46.2 µM), inactives show at the top dose activity change, negative = growth inhibition, usual class: inhibitors; hit rate 12% among 420,000; AID 686979; note: potency is the fitted concentration of half-maximal effect; nearly all actives have a fitted effect of over 55% in size
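Chicken DT40 Tdp1-/- cells stably complemented with human TDP1 were seeded at 400 cells/well in medium containing 20 nM camptothecin, exposed to pin-transferred compounds, and grown at 37 °C for at least 48 hr. Viability was read as ATP luminescence.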
Gal4-VP16 FLuc: counter-screen for ROR gamma inhibitors: Gal4-VP16 reporter; Drosophila S2 Gal4-VP16 UAS-luciferase, luminescence, 20 h; Potency, µM (highest dose often 53.6 µM), without a hit: at the highest dose activity, negative = inhibition, most hits filed as inhibitors; hit rate 3.5% among 310,000;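 note: Gal4-VP16 expression switched on by copper sulfate through the metallothionein promoter; potency is the fitted concentration of half-maximal effect; nearly all actives have a fitted effect of over 50% in size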
The depositor's hits bear a star; ? = inconclusive; / = no result given; [ ] = remark or other dose. This is a sample that favours compounds with a hit; in the whole collection about 21% have one here. Unless noted, calls come from the whole dose curve; as a rule, active = well fitted curve in the direction sought with a large enough effect; inconclusive = small, poorly fitted or top-dose-only effect, or another doubt; inactive = no such curve, though single readings can be large; an effect the other way counts as inactive or inconclusive. % is set by controls: 0 for no effect and ±100 for the full control effect.

SMILES	TDP1 cell noCPT	IL1B secr inh	RORg inh	ELG1 DNA repair	DT40 TDP1 CPT	Gal4-VP16 FLuc
CC(=O)Nc1ccc(OCC(O)Cn2c(C(C)C)nc3ccccc32)cc1 (stereo unspecified)	1%	0	-1%	-4%	9%	4%
Cc1ccc(C(=O)NN2CCOCC2)cc1[N+](=O)[O-]	1%	-8	-10%	18%	1%	-7%
C/C(=N\NS(=O)(=O)c1ccccc1)c1cc(Cl)cc(Cl)c1O	?	-15	12%	-1%	-26%	-2%
COc1cc(OC)cc(C(=O)N[C@H](C(=O)OCC(=O)c2c[nH]c3ccccc23)C(C)C)c1	?	16	/	21µM*	4%	/
CCCn1c(=O)c(C)cn2nc(N)nc12	-1%	/	2%	/	6%	4%
COc1ccc(C2CC(c3cccs3)=NN2C(=O)CCl)cc1OC (stereo unspecified)	3.3µM*	-103*	?	?	2.6µM*	?
Cc1ccc(-c2nc3c(c(=O)[nH]c(=O)n3CC(C)C)n2CC(C)C)cc1[N+](=O)[O-]	29µM*	-9	-30%	?	?	3%
Cc1ncc(NS(=O)(=O)c2ccc(N)cc2)nc1C	-17%	4	/	/	0%	/
O=C1COc2ccc(C(=O)CCl)cc2N1	1.6µM*	-90*	?	?	5.8µM*	?
Cc1oc(-c2ccc(C(=O)NCc3ccccc3)cc2)nc1CN1CCc2ccccc21	21µM*	/	/	/	?	/
Cn1c(=O)c2c(SCc3cccnc3)nc(C3CC3)nc2n(C)c1=O	?	6	-10%	-2%	-21%	1%
CCOc1ccc(/C=N/NC(=O)c2ccc(Cn3cc([N+](=O)[O-])cn3)o2)cc1	-23%	-4	4%	/	-20%	25%
C=CC(=O)N(CCC)C(c1ccccc1)c1ccccc1OC (stereo unspecified)	15µM*	-27	/	-2%	16µM*	/
C#CCOc1c(Br)cc(C2C(C(=O)OC)=C(C)NC3=C2C(=O)c2ccccc23)cc1OCC (stereo unspecified)	5.8µM*	/	/	/	?	/
COc1ccccc1CNC(=O)C1Cc2cc(S(=O)(=O)N3CCCCC3)ccc2N1C(C)=O (stereo unspecified)	18%	-6	17%	8%	3%	13%
Cc1ccc(Cc2c(-c3cccc(Br)c3)nc3cc(C)c(Br)c(C)n23)cc1	?	0	/	/	?	/
CC1=C(C(=O)N(C(C)C)C(C)C)CC(CC(=O)NCCc2ccccn2)C(=O)N1CCCN1CCCC1=O (stereo unspecified)	4%	-9	/	/	0%	/
CCOCCCNC(=O)C(c1ccc(Cl)cc1)N(Cc1cccs1)C(=O)c1ccc(NC(C)=O)cc1 (stereo unspecified)	16µM*	/	/	/	15µM*	/
CC1(NC(=O)Cc2c(Cl)cccc2Cl)CCS(=O)(=O)C1 (stereo unspecified)	15%	10	/	0%	2%	/
CN(CC(=O)Nc1ccccc1Br)C(=O)c1ccccc1OCc1ccc(F)cc1	?	-30	/	-18%	?	/
CC(C)CN1CN(Cc2ccccc2)CNC1=S	-4%	-4	4µM*	11%	0%	5.6µM*
CCCCCOC(=O)CSc1nc2c(c(=O)[nH]c(=O)n2C)n1CCc1ccccc1	?	16	-7%[0.365 µM]	-1%	?	/
COc1ccc2sc(N(CCCN(C)C)C(=O)c3ccc(S(=O)(=O)N(C)Cc4ccccc4)cc3)nc2c1	15µM*	-93*	/	-11%	?	/
O=c1c2ccccc2oc2cc(-c3ccc(CN4CCOCC4)cc3)ccc12	16µM*	0	/	?	13µM*	/
COc1cccc(NC(=O)C2CCCN(c3ncnc4onc(C)c34)C2)c1 (stereo unspecified)	21µM*	/	/	/	21µM*	/
SMILES	TDP1 cell noCPT	IL1B secr inh	RORg inh	ELG1 DNA repair	DT40 TDP1 CPT	Gal4-VP16 FLuc
CCCSc1ncc(Cl)c(C(=O)NCc2ccc(C)cc2)n1	-27%	/	/	/	-28%	/
COc1ccc(-c2csc3ncnc(Nc4ccc(O)cc4)c23)cc1	?	0	15%	?	?	-2%
CCCC[C@H]1CCCO[C@@](C(=O)NCCN2CCOCC2)(C(F)(F)F)C1	/	/	7%	/	/	0%
C=CCn1c(SCC(=O)Nc2ccccc2F)nc2ccccc2c1=O	-17%	0	3%	-8%	-17%	4%
COc1ccccc1N1CCN(C(=O)COc2cc(C)ccc2C)CC1	16µM*	-3	-2%	-25%	?	-5%
Cc1cccc(NNC(N)=S)c1C	-9%	-7	10µM*	-4%	?	?
CCn1c(C)nc2cc(C(=O)NNC(=S)Nc3ccc(Cl)cc3Cl)ccc21	-13%	-23	0%	29%	-4%	?
CCOc1ccc2c(c1)S/C(=C\c1cccs1)C(=O)N2	?	10	1%	?	?	-11%
COc1ccc(/C=C/C(=O)NC(=S)N2CCN(c3ccccc3OC)CC2)cc1	-28%	15	2%	?	-15%	-1%
O=C(NCc1ccncc1)c1cc(-c2ccc(Cl)cc2)oc1C(F)(F)F	18µM*	?	32%	?	?	-6%
O=C(NNC(=O)c1ccccc1C(=O)O)c1ccc(O)cc1	?	10	0.32µM*	16%	1%	?
CC(C)c1ccc(NC(=O)c2cc3c(s2)-c2ccccc2SC3)cc1	?	/	/	/	18µM*	/
COc1ccc(-c2c[n+]3c4n2CCCCC4=C(c2ccccc2)C3)cc1	5.2µM*	?	37%	-9%	3.3µM*	-8%
Cc1cccc(NS(=O)(=O)c2ccc3c(c2)CCN3C(=O)C2CCC2)c1	18µM*	/	/	/	18µM*	/
Cc1nc(NCc2cccnc2)c2c3c(sc2n1)CC(C)CC3 (stereo unspecified)	?	-4	0.71µM*	?	?	1.8µM*
COC(=O)[C@@]12C[C@@H](CC(=O)NCCc3ccccc3OC)C(=O)N(Cc3ccccc3)C1=CCC(C)(C)C2	?	?	/	/	21µM*	/
CCCOc1ccc(Nc2nc(SC)ncc2C(=O)OCC)cc1	26µM*	/	/	/	?	/
N#Cc1ccc(CN2CC3(CCN(C(=O)c4cc(C(F)(F)F)cc(C(F)(F)F)c4)CC3)C2)cc1	10µM*	/	11%	/	21µM*	?
COc1ccccc1-c1ncn(Cc2cccc(-c3ccccc3)c2)c1-c1cc(C)cc(C)c1	15µM*	/	/	/	?	/

Bioassay records as filed in PubChem.
